According to PubChem BioAssay (EPA / NIEHS):
Active and inactive are the calls of the source. Rule for the calls: active = hit-call score of the fitted dose curve at least 0.9, where 1 is the maximum; inactive = score below 0.9.

What was measured:
[1] = molecular target: Bile acid receptor (Homo sapiens) (UniProt Q96RI1); assay: ATG_IR1_CIS: Attagene CIS-FACTORIAL HepG2 Assay for human Nuclear Receptor Subfamily 1 Group H Member 4 (NR1H4), IR1 submotif (AID 2282946); conditions: IR1 reporter transcription, actives raise or lower the signal
Chain of Bile acid receptor (Homo sapiens) (Q96RI1 whole entry, looked up): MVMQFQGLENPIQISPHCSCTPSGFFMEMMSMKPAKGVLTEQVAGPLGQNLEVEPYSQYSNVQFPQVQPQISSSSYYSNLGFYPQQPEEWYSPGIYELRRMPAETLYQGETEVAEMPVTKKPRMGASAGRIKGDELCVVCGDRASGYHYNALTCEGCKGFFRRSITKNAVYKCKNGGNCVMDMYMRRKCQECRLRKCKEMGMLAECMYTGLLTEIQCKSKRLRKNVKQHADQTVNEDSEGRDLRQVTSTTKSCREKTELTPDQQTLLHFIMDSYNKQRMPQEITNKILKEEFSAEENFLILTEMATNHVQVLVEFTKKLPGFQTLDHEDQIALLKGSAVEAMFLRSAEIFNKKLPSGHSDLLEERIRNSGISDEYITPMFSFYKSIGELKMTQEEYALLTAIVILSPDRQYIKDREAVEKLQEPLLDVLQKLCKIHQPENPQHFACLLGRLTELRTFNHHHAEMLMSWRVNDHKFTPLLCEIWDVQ
Summary of the method: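 Transient MRTU transfection, HepG2; 24 h dosing; RNA → RT-PCR → 6-FAM primer extension → HpaI digest → capillary electrophoresis fluorescence. Gain/loss of signal fitted relative to DMSO.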

[2] = ATG_M_32_CIS: Attagene CIS-FACTORIAL HepG2 Assay for M32 Transcription Factor (Internal Marker) (AID 2282949); conditions: HepG2 Attagene cis-factorial M32 reporter, mRNA; actives raise or lower the signal;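 note: background control marker of the multiplexed CIS panel rather than a real target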
Summary of the method: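 HepG2 cells transiently transfected with multiplexed cis-regulated reporter units, dosed 24 h. Reporter mRNA quantified by RT-PCR, 6-FAM labelling, HpaI digestion and capillary electrophoresis; bidirectional fit vs DMSO.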

[3] = ATG_M_06_CIS: Attagene CIS-FACTORIAL HepG2 Assay for M06 Transcription Factor (Internal Marker) (AID 2282950); conditions: HepG2 Attagene CIS-FACTORIAL M06 internal marker reporter; actives raise or lower the signal
Summary of the method: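 Steps: transfect HepG2 with multiplexed cis-element reporter constructs; dose chemical 24 h; extract RNA with DNase treatment; reverse-transcribe, PCR-amplify, 6-FAM label, HpaI digest; separate fragments by capillary electrophoresis. Activity fitted both directions versus DMSO.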

[4] = molecular target: Hypoxia-inducible factor 1-alpha (Homo sapiens) (UniProt Q16665); assay: ATG_HIF1a_CIS: Attagene CIS-FACTORIAL HepG2 Assay for human Hypoxia Inducible Factor 1 (HIF1A) (AID 2282951); conditions: HepG2 Attagene cis-factorial HIF1a reporter transcription; actives raise or lower the signal
Chain of Hypoxia-inducible factor 1-alpha (Homo sapiens) (Q16665 whole entry, looked up): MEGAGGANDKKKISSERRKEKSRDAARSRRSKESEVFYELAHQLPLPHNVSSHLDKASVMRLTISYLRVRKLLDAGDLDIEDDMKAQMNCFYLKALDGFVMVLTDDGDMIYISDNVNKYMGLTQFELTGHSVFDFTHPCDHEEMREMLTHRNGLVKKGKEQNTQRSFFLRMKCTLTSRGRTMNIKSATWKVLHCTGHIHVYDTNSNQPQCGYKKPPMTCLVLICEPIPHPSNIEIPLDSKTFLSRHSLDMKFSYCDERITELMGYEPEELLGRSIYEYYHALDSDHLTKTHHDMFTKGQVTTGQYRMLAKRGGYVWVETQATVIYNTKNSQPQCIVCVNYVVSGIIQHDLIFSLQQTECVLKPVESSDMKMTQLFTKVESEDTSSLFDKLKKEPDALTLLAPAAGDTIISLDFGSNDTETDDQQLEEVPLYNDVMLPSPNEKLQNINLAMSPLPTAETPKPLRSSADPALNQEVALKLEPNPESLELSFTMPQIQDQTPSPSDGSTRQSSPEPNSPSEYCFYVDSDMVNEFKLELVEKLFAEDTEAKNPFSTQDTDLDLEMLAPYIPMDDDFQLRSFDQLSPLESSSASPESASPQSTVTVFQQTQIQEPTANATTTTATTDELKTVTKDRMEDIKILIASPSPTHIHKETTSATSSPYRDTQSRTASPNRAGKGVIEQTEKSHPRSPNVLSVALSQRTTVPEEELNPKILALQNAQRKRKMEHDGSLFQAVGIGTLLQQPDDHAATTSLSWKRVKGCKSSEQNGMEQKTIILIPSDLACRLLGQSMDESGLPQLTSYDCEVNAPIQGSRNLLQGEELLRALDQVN
Summary of the method: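 Activity is fitted in both directions relative to DMSO. Reporter transcripts are read by RT-PCR, fluorescent primer extension and capillary electrophoresis after 24 h chemical treatment. The cells are HepG2 carrying transiently transfected cis-element-driven reporter units responding to endogenous factors.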

[5] = molecular target: Hepatocyte nuclear factor 6 (Homo sapiens) (UniProt Q9UBC0); assay: ATG_HNF6_CIS: Attagene CIS-FACTORIAL HepG2 Assay for human Hepatocyte Nuclear Factor 6 (HNF6) (AID 2282952); conditions: HepG2 Attagene cis-factorial HNF6 reporter transcription; actives raise or lower the signal
Chain of Hepatocyte nuclear factor 6 (Homo sapiens) (Q9UBC0 whole entry, looked up): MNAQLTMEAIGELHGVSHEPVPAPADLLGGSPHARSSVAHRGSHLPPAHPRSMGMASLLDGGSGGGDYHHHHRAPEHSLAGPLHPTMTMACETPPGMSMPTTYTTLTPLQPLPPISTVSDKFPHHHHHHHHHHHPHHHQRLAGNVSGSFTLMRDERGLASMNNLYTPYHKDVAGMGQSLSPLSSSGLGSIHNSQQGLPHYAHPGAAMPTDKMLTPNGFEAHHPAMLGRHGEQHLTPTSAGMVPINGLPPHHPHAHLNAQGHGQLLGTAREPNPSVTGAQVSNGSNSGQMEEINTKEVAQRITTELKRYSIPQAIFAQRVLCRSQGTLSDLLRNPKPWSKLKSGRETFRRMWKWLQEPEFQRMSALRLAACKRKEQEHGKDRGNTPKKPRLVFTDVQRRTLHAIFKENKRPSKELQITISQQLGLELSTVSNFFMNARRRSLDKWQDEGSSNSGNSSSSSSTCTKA
Summary of the method: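 HepG2, transient MRTU transfection (cis promoters); 24 h chemical exposure; total RNA → oligo(dT) RT → PCR → 6-FAM labelling → HpaI cut → CE; bidirectional fit vs DMSO.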

[6] = molecular target: Heat shock factor protein 1 (Homo sapiens) (UniProt Q00613); assay: ATG_HSE_CIS: Attagene CIS-FACTORIAL HepG2 Assay for human Heat Shock Transcription Factor 1 (HSE) (AID 2282953); conditions: HepG2 HSE cis-reporter, Attagene RNA transcription; actives raise or lower the signal
Chain of Heat shock factor protein 1 (Homo sapiens) (Q00613 whole entry, looked up, the tested form may be a part): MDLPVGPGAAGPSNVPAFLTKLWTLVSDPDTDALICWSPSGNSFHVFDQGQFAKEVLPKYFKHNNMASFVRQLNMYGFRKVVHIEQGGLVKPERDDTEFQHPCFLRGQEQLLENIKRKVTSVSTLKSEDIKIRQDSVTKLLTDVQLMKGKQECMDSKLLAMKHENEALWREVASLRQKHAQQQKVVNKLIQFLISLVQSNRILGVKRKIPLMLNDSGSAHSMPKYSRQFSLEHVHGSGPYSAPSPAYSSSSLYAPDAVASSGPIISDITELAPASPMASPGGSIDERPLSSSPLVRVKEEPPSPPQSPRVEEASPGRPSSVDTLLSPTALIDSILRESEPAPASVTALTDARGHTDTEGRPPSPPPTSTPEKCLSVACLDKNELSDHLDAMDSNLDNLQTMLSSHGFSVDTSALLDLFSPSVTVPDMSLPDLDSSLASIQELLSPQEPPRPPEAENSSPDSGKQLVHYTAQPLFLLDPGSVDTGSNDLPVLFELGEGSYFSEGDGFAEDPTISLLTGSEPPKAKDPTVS
Summary of the method: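 Cells were transfected with cis-element-driven reporter constructs, dosed for 24 h, then total RNA was reverse-transcribed and reporter cDNA amplified, FAM-labelled and digested with HpaI. Fragments were resolved by capillary electrophoresis; gain or loss was fitted against DMSO.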

[7] = ATG_MRE_CIS: Attagene CIS-FACTORIAL HepG2 Assay for human Metal Responsive Element (MRE) (AID 2282954); conditions: HepG2 MRE cis-reporter transcription, Attagene multiplex; actives raise or lower the signal
Summary of the method: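 Step one: transfect HepG2 with cis-regulated reporter units. Step two: dose 24 h. Step three: isolate RNA, RT-PCR, 6-FAM label, HpaI digest, capillary electrophoresis. Fit bidirectionally to DMSO.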

[8] = ATG_ISRE_CIS: Attagene CIS-FACTORIAL HepG2 Assay for human Interferon Regulatory Factor 1 (IRF1) binding to an Interferon-Stimulated Response Element (ISRE) (AID 2282948); conditions: HepG2 ISRE cis-reporter (Attagene), mRNA transcription readout; actives raise or lower the signal
Summary of the method: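 Quantitation relies on labelled RT-PCR fragments separated by capillary electrophoresis. Human HepG2 cells bearing cis-promoter reporter constructs were treated 24 h; DMSO served as baseline for bidirectional fitting.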

[9] = ATG_PBREM_CIS: Attagene CIS-FACTORIAL HepG2 Assay for human Phenobarbital-responsive Enhancer Module (PBREM) (AID 2282955); conditions: HepG2 PBREM cis-reporter, Attagene multiplexed transcription; actives raise or lower the signal
Summary of the method: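 Endogenous transcription factor activity was read from reporter transcripts in transiently transfected human HepG2 liver cells after 24 h dosing. RT-PCR products were fluorescently labelled, HpaI-cut and sized by capillary electrophoresis; activity fitted bidirectionally against DMSO baseline.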

[10] = ATG_GRE_CIS: Attagene CIS-FACTORIAL HepG2 Assay for human Glucocorticoid Response Elements (GRE) (AID 2282947); conditions: HepG2 GRE cis-reporter, Attagene multiplex mRNA; actives raise or lower the signal
Summary of the method: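 Following 24 h chemical exposure of transiently transfected HepG2 cells, total RNA was reverse-transcribed and reporter cDNA amplified, fluorescently labelled and sized by capillary electrophoresis. Signal gain or loss was fitted relative to DMSO vehicle.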

Measured: AC50

Cc1cccc(N)n1
inactive: [1] | [2] | [3] | [4] | [5] | [6] | [7]

O=C(C(Cl)Cl)N1CCOC12CCCCC2
inactive: [8] | [2] | [3] | [4] | [5] | [7] | [9]
active: [1] 5.74 µM

CCCCCc1ccc(Cl)cc1
inactive: [1] | [2] | [3] | [4] | [5] | [6] | [7]

CCCc1ccc(OC)cc1
inactive: [10] | [8] | [2] | [3] | [4] | [5] | [6] | [7]

COC(=O)C1=C(C)NC(C)=C(C(=O)OCC(C)C)C1c1ccccc1[N+](=O)[O-] (stereo not drawn)
active: [8] 11.1 µM | [4] 18 µM
inactive: [1] | [2] | [3] | [7] | [9]

CC(=O)Oc1ccc(C)cc1
inactive: [10] | [8] | [2] | [3] | [4] | [5] | [6] | [7]

C(=CC=Nc1ccccc1)C=CNc1ccccc1
inactive: [1] | [2] | [3] | [4] | [5] | [6] | [7] | [9]

O=C(Nc1cccc(C(F)(F)F)c1)c1cc(Br)cc(Br)c1O
inactive: [2]
active: [1] 66.7 µM | [8] 100 µM | [4] 19.9 µM | [6] 46.2 µM | [7] 85.8 µM | [9] 1.89 µM

C=COCCCC
inactive: [1] | [8] | [2] | [3] | [5] | [6] | [7] | [9]

Cc1cc(=O)n(-c2ccccc2)n1C
inactive: [1] | [8] | [2] | [3] | [5] | [7] | [9]

O=C1c2ccccc2C(=O)C1c1nc2ccccc2c(Br)c1O
inactive: [10] | [8] | [2] | [3] | [5] | [6] | [7]
active: [4] 4.92 µM

COc1cc(NC(=O)CC(C)=O)c(OC)cc1Cl
inactive: [10] | [8] | [2] | [3] | [4] | [5] | [6] | [7] | [9]

O=C1CCCCCN1SSN1CCCCCC1=O
inactive: [1] | [2] | [4] | [5] | [9]
active: [8] 167 µM | [6] 133 µM | [7] 165 µM

CCCC(=O)OCc1ccccc1
inactive: [1] | [8] | [2] | [4] | [6] | [7]

CC(=O)OCC(C)OC(C)=O (stereo not drawn)
inactive: [1] | [8] | [2] | [3] | [4] | [5] | [7]
